# Assay results as given in PubChem BioAssay (EPA / NIEHS).
# Results filed as inconclusive are left out. Active and inactive are the calls of the source. Rule for the calls, unless noted: active = hit-call score of the fitted dose curve at least 0.9, where 1 is the maximum; inactive = score below 0.9.
# Tests used:
# [1] = ATG_NFI_CIS: Attagene CIS-FACTORIAL HepG2 Assay for human Nuclear Factor I (NFI) (AID 2282989); settings: HepG2 cis-regulatory reporter, NFI response element transcription; actives raise or lower the signal
# Procedure, shortened: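 Multiplexed cis-reporter system in human HepG2 cells reports native TF activity as reporter mRNA induction 24 h post-dose. Fragments labelled with 6-FAM, HpaI-digested and resolved by capillary electrophoresis; activity fitted both directions versus DMSO.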
# [2] = target: Myc proto-oncogene protein (Homo sapiens) (UniProt P01106); assay: ATG_Myc_CIS: Attagene CIS-FACTORIAL HepG2 Assay for human Myelocytomatosis (Myc) Proto-Oncogene Transcription Factor (AID 2282990); settings: HepG2, Attagene cis-reporter transcription factor activity; actives raise or lower the signal
# Myc proto-oncogene protein (Homo sapiens), sequence (P01106 whole entry, looked up): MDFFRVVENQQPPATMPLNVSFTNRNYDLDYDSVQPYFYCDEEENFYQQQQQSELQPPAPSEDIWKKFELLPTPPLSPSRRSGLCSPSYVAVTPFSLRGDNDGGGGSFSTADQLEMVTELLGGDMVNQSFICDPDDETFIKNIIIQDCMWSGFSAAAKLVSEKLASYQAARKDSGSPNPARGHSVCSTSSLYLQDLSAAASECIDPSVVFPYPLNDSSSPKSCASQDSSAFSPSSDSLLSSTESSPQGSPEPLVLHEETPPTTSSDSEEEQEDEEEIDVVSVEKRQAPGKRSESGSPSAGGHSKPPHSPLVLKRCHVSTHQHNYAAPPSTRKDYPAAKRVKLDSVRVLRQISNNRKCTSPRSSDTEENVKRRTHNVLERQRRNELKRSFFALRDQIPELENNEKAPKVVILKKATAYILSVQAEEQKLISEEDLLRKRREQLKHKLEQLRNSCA
# Procedure, shortened: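 DMSO-normalised, bidirectionally fitted reporter mRNA signal. HepG2 cells transfected with cis reporter constructs, treated 24 h; transcripts detected by RT-PCR, 6-FAM primer extension and CE.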
# [3] = ATG_NF_kB_CIS: Attagene CIS-FACTORIAL HepG2 Assay for human Nuclear Factor Kappa B (NF-kB) (AID 2282991); settings: HepG2 Attagene cis-factorial NF-kB reporter mRNA; actives raise or lower the signal
# Procedure, shortened: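 Multiplexed cis-reporter assay in transiently transfected HepG2. 24 h treatment; RNA isolated, RT-PCR, labelled fragments resolved by CE. DMSO baseline.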
# [4] = ATG_NRF2_ARE_CIS: Attagene CIS-FACTORIAL HepG2 Assay for human Nuclear Factor Erythroid 2 Related Factor 2 (NFR2) response to Antioxidant Response Elements (ARE) (AID 2282992); settings: HepG2 Attagene ARE/NRF2 reporter, transcription factor activity; actives raise or lower the signal;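 for AC50: reporter mRNA level measured by RT-PCR and capillary electrophoresis fluorescence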
# Procedure, shortened: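 Endogenous transcription factor activity in human liver HepG2 cells is tracked via a cis-element-driven reporter within a multiplexed set. mRNA induction is read by RT-PCR and capillary electrophoresis after 24 h, with DMSO as baseline.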
# [5] = ATG_Oct_MLP_CIS: Attagene CIS-FACTORIAL HepG2 Assay for human Octamer-Binding Transcription Factor (Oct) (AID 2282993); settings: HepG2 Attagene cis-factorial Oct reporter, mRNA; actives raise or lower the signal
# Procedure, shortened: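 After 24 h compound exposure, transfected HepG2 cells were lysed for total RNA; reporter-specific cDNA was PCR-amplified, fluorescently labelled and sized by capillary electrophoresis. Bidirectional curve fitting used DMSO as baseline.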
# [6] = target: Cellular tumor antigen p53 (Homo sapiens) (UniProt P04637); assay: ATG_p53_CIS: Attagene CIS-FACTORIAL HepG2 Assay for human p53 Transcription Factor (AID 2282994); settings: HepG2 p53 cis-element reporter, Attagene mRNA; actives raise or lower the signal
# Cellular tumor antigen p53 (Homo sapiens), sequence (P04637 whole entry, looked up, the tested form may be a part): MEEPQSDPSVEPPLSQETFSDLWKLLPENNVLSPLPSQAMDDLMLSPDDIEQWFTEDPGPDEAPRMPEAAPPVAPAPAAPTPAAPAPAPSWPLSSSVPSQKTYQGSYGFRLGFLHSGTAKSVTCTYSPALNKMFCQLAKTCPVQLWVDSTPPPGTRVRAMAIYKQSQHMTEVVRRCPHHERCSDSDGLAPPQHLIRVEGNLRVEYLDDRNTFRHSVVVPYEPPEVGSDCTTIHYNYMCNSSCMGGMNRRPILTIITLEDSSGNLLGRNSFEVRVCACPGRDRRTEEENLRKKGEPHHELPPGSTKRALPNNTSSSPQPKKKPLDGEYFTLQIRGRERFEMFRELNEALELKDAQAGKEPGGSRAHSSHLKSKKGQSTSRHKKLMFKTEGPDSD
# Procedure, shortened: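 Steps: transfect HepG2 with multiplexed cis reporter constructs; dose chemicals 24 h; extract RNA, reverse-transcribe, PCR-amplify reporter sequences; FAM-label, HpaI-digest, resolve fragments by CE. Activity fitted both directions relative to DMSO.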
# [7] = target: human Peroxisome Proliferator-activated Receptor alpha (PPARa), PPARA (gene 5465) (UniProt Q07869); assay: ATG_PPARa_TRANS: Attagene TRANS-FACTORIAL HepG2 Assay for human Peroxisome Proliferator-activated Receptor alpha (PPARa) (AID 2283001; active = hit-call score of the fitted dose curve at least 0.9, where 1 is the maximum;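 for AC50: potency for gain of reporter signal over DMSO so agonist or activator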)
# human Peroxisome Proliferator-activated Receptor alpha (PPARa), PPARA (gene 5465), sequence (Q07869 whole entry, looked up, the tested form may be a part): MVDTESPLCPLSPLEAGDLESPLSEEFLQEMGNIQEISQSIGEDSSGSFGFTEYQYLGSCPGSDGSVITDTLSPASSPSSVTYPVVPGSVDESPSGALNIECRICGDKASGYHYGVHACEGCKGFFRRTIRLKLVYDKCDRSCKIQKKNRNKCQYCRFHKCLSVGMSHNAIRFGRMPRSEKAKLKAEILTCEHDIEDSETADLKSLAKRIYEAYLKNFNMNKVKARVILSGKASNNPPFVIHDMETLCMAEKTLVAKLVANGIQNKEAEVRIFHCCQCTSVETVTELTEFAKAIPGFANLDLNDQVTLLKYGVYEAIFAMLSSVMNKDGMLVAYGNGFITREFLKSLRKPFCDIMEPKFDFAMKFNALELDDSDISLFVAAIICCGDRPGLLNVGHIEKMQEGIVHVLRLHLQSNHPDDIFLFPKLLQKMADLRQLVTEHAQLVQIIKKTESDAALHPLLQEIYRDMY
# Procedure, shortened: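 Exposure: 24 h, transiently transfected HepG2 cells. Endpoint: GAL4-UAS reporter mRNA, RT-PCR with capillary electrophoresis fluorescence. Baseline: DMSO; increases fitted.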
# [8] = BSK_3C_TissueFactor: BioMAP Diversity Plus: 3C Assay for Tissue Factor Biomarker Activity (AID 2282997); settings: BioMAP 3C HUVEC, tissue factor biomarker readout; actives raise or lower the signal
# Procedure, shortened: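 HUVEC, 3C system, 24 h post-dose; Tissue Factor by ELISA; bidirectional fit vs DMSO baseline.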
# [9] = BSK_3C_uPAR: BioMAP Diversity Plus: 3C Assay for Urokinase-type plasminogen activator receptor (uPAR) Biomarker Activity (AID 2282998); settings: BioMAP 3C HUVEC, uPAR biomarker ELISA; actives raise or lower the signal
# Procedure, shortened: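 Values derive from bidirectional curve fitting relative to DMSO, which served as baseline of activity. uPAR was measured by ELISA in human umbilical vein endothelial primary cultures 24 h after compound addition.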
# [10] = BSK_4H_Eotaxin3: BioMAP Diversity Plus: 4H Assay for Eotaxin 3 Biomarker Activity (AID 2283000); settings: primary human endothelial cells (HUVEC); actives raise or lower the signal
# Procedure, shortened: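 Readout is Eotaxin-3 (CCL26) level by ELISA in primary human umbilical vein endothelial cells harvested 24 h after chemical exposure; activity fitted in both directions against DMSO control.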
compound,measurement,setting,value
CO[Si](CCC1CCC2OC2C1)(OC)OC (configuration not stated),outcome,[1],inactive
same,outcome,[2],inactive
same,outcome,[3],inactive
same,outcome,[4],inactive
same,outcome,[5],inactive
same,outcome,[6],inactive
O=CC1CC1,outcome,[1],inactive
same,outcome,[2],inactive
same,outcome,[3],inactive
same,outcome,[4],inactive
same,outcome,[5],inactive
same,outcome,[6],inactive
Nc1ccc(-c2ccc(F)cc2)cc1,outcome,[1],inactive
same,outcome,[2],inactive
same,outcome,[3],inactive
same,outcome,[4],inactive
same,outcome,[5],inactive
same,outcome,[6],inactive
CCN(Cc1cccc(S(=O)(=O)O)c1)c1ccc(C(=C2C=CC(=[N+](CC)Cc3cccc(S(=O)(=O)[O-])c3)C=C2)c2ccccc2)cc1,outcome,[1],inactive
same,outcome,[2],inactive
same,outcome,[3],inactive
same,AC50,[4],112 µM (active)
same,outcome,[5],inactive
same,outcome,[6],inactive
CC(C)=CC1CC(C)CCO1 (configuration not stated),outcome,[1],inactive
same,outcome,[2],inactive
same,outcome,[3],inactive
same,outcome,[4],inactive
same,outcome,[5],inactive
same,outcome,[6],inactive
same,outcome,[7],inactive
C=C(C)c1cccc(C(C)(C)N=C=O)c1,outcome,[1],inactive
same,outcome,[2],inactive
same,outcome,[3],inactive
same,outcome,[4],inactive
same,outcome,[5],inactive
same,outcome,[6],inactive
CCCCCCC1(C)CCC(=O)O1 (configuration not stated),outcome,[1],inactive
same,outcome,[2],inactive
same,outcome,[3],inactive
same,outcome,[4],inactive
same,outcome,[5],inactive
same,outcome,[6],inactive
same,outcome,[7],inactive
CCC(=O)Oc1ccc(/C(CC)=C(\CC)c2ccc(OC(=O)CC)cc2)cc1,AC50,[1],25.2 µM (active)
same,outcome,[2],inactive
same,AC50,[3],33.7 µM (active)
same,outcome,[4],inactive
same,outcome,[5],inactive
same,AC50,[6],27.9 µM (active)
O=C(Nc1ccccc1SSc1ccccc1NC(=O)c1ccccc1)c1ccccc1,outcome,[1],inactive
same,outcome,[2],inactive
same,outcome,[3],inactive
same,AC50,[4],29.2 µM (active)
same,outcome,[5],inactive
same,outcome,[6],inactive
same,AC50,[8],1.15 µM (active)
same,AC50,[9],9.54 µM (active)
same,AC50,[10],20 µM (active)
same,AC50,[7],23.4 µM (active)
CC=C1CC2C=CC1C2 (configuration not stated),outcome,[1],inactive
same,outcome,[2],inactive
same,AC50,[3],100 µM (active)
same,AC50,[4],45.9 µM (active)
same,outcome,[5],inactive
same,outcome,[6],inactive
O=C1CCCC(=O)O1,outcome,[1],inactive
same,outcome,[2],inactive
same,outcome,[3],inactive
same,outcome,[4],inactive
same,outcome,[5],inactive
same,outcome,[6],inactive
same,outcome,[7],inactive
COc1cc(C)ccc1C(C)C,outcome,[1],inactive
same,outcome,[2],inactive
same,outcome,[3],inactive
same,outcome,[4],inactive
same,outcome,[5],inactive
same,outcome,[6],inactive
same,outcome,[7],inactive
C[Si](C)(CCCN)O[Si](C)(C)CCCN,outcome,[1],inactive
same,outcome,[2],inactive
same,outcome,[3],inactive
same,outcome,[4],inactive
same,outcome,[5],inactive
same,outcome,[6],inactive
C=C[C@](C)(O)CC[C@@H]1[C@@]2(C)CCCC(C)(C)[C@@H]2CC[C@@]1(C)O,outcome,[1],inactive
same,outcome,[2],inactive
same,outcome,[3],inactive
same,AC50,[4],6.58 µM (active)
same,outcome,[5],inactive
same,outcome,[6],inactive
CCOC(F)(F)C(F)(F)C(F)(F)C(F)(F)F,outcome,[1],inactive
same,outcome,[2],inactive
same,outcome,[3],inactive
same,outcome,[4],inactive
same,outcome,[5],inactive
same,outcome,[6],inactive
Cc1cc(C)c(C)cc1C,outcome,[1],inactive
same,outcome,[2],inactive
same,outcome,[3],inactive
same,outcome,[4],inactive
same,outcome,[5],inactive
same,outcome,[6],inactive
O=C1CCCC1,outcome,[1],inactive
same,outcome,[2],inactive
same,outcome,[3],inactive
same,outcome,[4],inactive
same,outcome,[5],inactive
same,outcome,[6],inactive
COCc1c(C(C)C)nc(C(C)C)c(/C=C/[C@@H](O)C[C@@H](O)CC(=O)O)c1-c1ccc(F)cc1,outcome,[1],inactive
same,outcome,[2],inactive
same,outcome,[3],inactive
same,outcome,[4],inactive
same,outcome,[5],inactive
same,outcome,[6],inactive
same,AC50,[8],5.66 µM (active)
same,AC50,[9],0.0342 µM (active)
same,AC50,[10],0.0266 µM (active)
same,outcome,[7],inactive
Cc1ccccc1C,outcome,[1],inactive
same,outcome,[2],inactive
same,outcome,[3],inactive
same,outcome,[4],inactive
same,outcome,[5],inactive
same,outcome,[6],inactive
same,outcome,[7],inactive
O=C(O)c1cc2ccccc2nc1C(=O)O,outcome,[1],inactive
same,outcome,[2],inactive
same,outcome,[3],inactive
same,outcome,[4],inactive
same,outcome,[5],inactive
same,outcome,[6],inactive
same,outcome,[7],inactive
CC(C)CCCCCOC(=O)CCS,outcome,[1],inactive
same,outcome,[2],inactive
same,outcome,[3],inactive
same,outcome,[4],inactive
same,outcome,[5],inactive
same,outcome,[6],inactive
same,AC50,[7],9.41 µM (active)
C(=CC=Nc1ccccc1)C=CNc1ccccc1,outcome,[1],inactive
same,outcome,[2],inactive
same,outcome,[3],inactive
same,AC50,[4],49.4 µM (active)
same,outcome,[5],inactive
same,outcome,[6],inactive
same,outcome,[7],inactive
COc1ccc(-c2coc3cc(O)ccc3c2=O)cc1,outcome,[1],inactive
same,outcome,[2],inactive
same,outcome,[3],inactive
same,outcome,[4],inactive
same,outcome,[5],inactive
same,outcome,[6],inactive
same,outcome,[7],inactive
N#CCc1ccc(Cl)cc1Cl,outcome,[1],inactive
same,outcome,[2],inactive
same,outcome,[3],inactive
same,outcome,[4],inactive
same,outcome,[5],inactive
same,outcome,[6],inactive
same,outcome,[7],inactive
CCc1c(C(=O)O)c(=O)cnn1-c1ccc(Cl)cc1,outcome,[1],inactive
same,outcome,[2],inactive
same,outcome,[3],inactive
same,outcome,[4],inactive
same,outcome,[5],inactive
same,outcome,[6],inactive
same,outcome,[7],inactive
CCCCCCCCCCOC(C)=O,outcome,[1],inactive
same,outcome,[2],inactive
same,outcome,[3],inactive
same,outcome,[4],inactive
same,outcome,[5],inactive
same,outcome,[6],inactive
same,outcome,[7],inactive
OCCN(CCO)c1ccccc1,outcome,[1],inactive
same,outcome,[2],inactive
same,outcome,[3],inactive
same,outcome,[4],inactive
same,outcome,[5],inactive
same,outcome,[6],inactive
same,outcome,[7],inactive
O=C1OC(=O)c2cc(Oc3ccc4c(c3)C(=O)OC4=O)ccc21,outcome,[1],inactive
same,outcome,[2],inactive
same,outcome,[3],inactive
same,outcome,[4],inactive
same,outcome,[5],inactive
same,outcome,[6],inactive
same,outcome,[7],inactive
CCCCCC/C=C\CCCCCCCC(=O)O,outcome,[1],inactive
same,outcome,[2],inactive
same,outcome,[3],inactive
same,AC50,[4],26.5 µM (active)
same,outcome,[5],inactive
same,outcome,[6],inactive
same,outcome,[7],inactive
